Measurements: PubChem BioAssay AID2016 (NMMLSC, 2009)
Out of some 330,000 compounds screened, about 1,700 (0.52%) were called active. The sample as a whole holds a higher share of actives than the screen did. Values without a mark were called inactive.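 How the source made its calls: active means GFP response versus DMSO above a set limit, roughly screen mean plus 3 SD (cut at about 180% in these data); inconclusive means fewer than 70 cells counted for a yeast strain; inactive means the rest.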

Assay: TOR pathway GLN3 branch reporter MEP2-GFP changes – S. cerevisiae, multiplex flow cytometry, MLPCN library, primary screen (AID 2016);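 further: median GFP fluorescence of the barcode-gated MEP2-GFP cells per well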
Details: S. cerevisiae MEP2-GFP strain, 3 h, at 10 µM, stronger effect = higher value, 100% = DMSO control level

SMILES	GFP response vs DMSO
Cc1ccc2nc(-c3ccc(SCC(=O)Nc4cc(C)on4)nc3)[nH]c2c1	103%
CCc1noc(C)c1C(=O)NNC(=O)c1ccc(F)cc1	100%
CSc1nc2nc3c(c(=O)n2[nH]1)CCC3	95.3%
O=C(C(Cc1ccccc1)n1cccc1)N1CCN(C2CCCCC2)CC1 (configuration not stated)	96.8%
O=C(Nc1ccc(Br)c2cccnc12)c1ccc(Cn2cc([N+](=O)[O-])cn2)o1	97.1%
Cc1ccccc1S(=O)(=O)Cc1ccc(C(=O)NCCN2CCCCC2C)o1 (configuration not stated)	460% [may fluoresce violet] (active)
CC(=O)N1c2ccc(S(=O)(=O)NCCC(=O)N(C)C3CCCCC3)cc2CC1C (configuration not stated)	104%
Cc1ccc(OCC(=O)Nc2ccc(N3CCN(C(=O)c4ccco4)CC3)cc2)c(C)c1	229% [may fluoresce violet] (active)
Cc1nccn1CC(=O)N/N=C/c1ccc(O)c(O)c1	105%
O=C(CC12CC3CC(CC(C3)C1)C2)Nc1ccc2c(c1)COC2=O	99.2%
COc1ccc2sc(-c3ccc(N(C)C)cc3)c(-c3ccc4cc[nH]c4c3)c2c1	105%
COc1ccc(NS(=O)(=O)c2cc(C(=O)Nc3ccccc3C(=O)O)ccc2C)cc1	95.4%
O=C(c1cc(S(=O)(=O)N2CCOCC2)ccc1Cl)N1CCOCC1	103%
Cc1ccc(F)c(NC(=O)CCc2ccccc2)c1	93.7%
CC1CC(=S)Nc2ccccc2N1Cc1ccccc1 (configuration not stated)	98.4%
CCOC(=O)N1CCN(S(=O)(=O)c2ccc(OC)cc2)CC1	98.6%
CC(C)Cn1cnc2c1c(=O)n(CC(=O)NN)c(=O)n2Cc1ccccc1	97.4%
Cc1cc(C)n(-c2ccc(NC(=O)C3CCCCN3C(=O)c3cccs3)cc2)n1 (configuration not stated)	92.9%
O=C(CN1CCCCCC1)Nc1c(Cl)cc(Cl)cc1Cl	98.7%
NC(=O)C1CCN(C(=O)/C(=C/c2ccco2)NC(=O)c2ccccc2)CC1	215% [may fluoresce violet] (active)
O=C(CSc1nnnn1-c1ccc(O)cc1)c1ccc(F)cc1	106%
CCCCCCCCCCCCCCCC(=O)OC/C=C(C)/C=C/C=C(C)/C=C/C1=C(C)CCCC1(C)C	107%

SMILES	GFP response vs DMSO
NC(=O)c1nsc(C(=O)N(CCCN2CCOCC2)C(C(=O)NC2CCCCC2)c2ccc(Cl)cc2)c1N (configuration not stated)	238% [may fluoresce violet] (active)
O=S(=O)(NCC1CN(S(=O)(=O)c2ccc3c(c2)OCCO3)C1)c1c(F)cccc1F	103%
O=C(CN1CCCC1)N1CCN(c2ccccc2)CC1	91.7%
COc1ccc(Cn2c(C)c(C)c(C#N)c2NC(=O)Nc2ccc(F)cc2)cc1	99.5%
COc1cccc(-n2c(SCC(=O)NC3CCS(=O)(=O)C3)nc3ccccc3c2=O)c1 (configuration not stated)	109%
Cn1c(CCC(=O)OCC(=O)NCc2ccccc2Cl)nc(=O)c2ccccc21	99.4%
COc1ccc(CCNc2cc(N3CCN(C(=O)c4ccccc4OC)CC3)ccc2[N+](=O)[O-])cc1OC	180% [may fluoresce violet] (active)
Cc1noc(C)c1-c1nc(CSc2ccc(Cl)cc2)no1	105%
CCOC(=O)N1CCN(S(=O)(=O)c2ccc(Br)cc2)CC1	576% [may fluoresce violet] (active)
O=C(CC1CCCCC1)NCc1ccc(F)cc1	92.1%
CC(NC(=O)c1cccc2ccccc12)c1ccc2c(c1)CCCC2 (configuration not stated)	148%
COc1cc(CO)c(C2(CO)CCCC2)cc1OC	101%
CC(=O)N(C)c1ccc(NC(=O)C(F)(F)F)cc1	100%
CCOC(=O)N1CCN(C(=O)COc2ccc(Cl)cc2C)CC1	184% [may fluoresce violet] (active)
Nc1nc(SCC(=O)Nc2ccc(Cl)c([N+](=O)[O-])c2)n[nH]1	106%
CCOC(=O)Cc1csc(NC(=O)CN(C)S(=O)(=O)c2ccc3c(c2)CCC(=O)N3)n1	96%
Cc1cc(=O)oc2cc(OCC3CC(c4ccccc4Cl)=NO3)ccc12 (configuration not stated)	100%
O=C(COc1ccc(Cl)cc1)Nc1ccccc1CO	98.3%
Cc1ccc(S(=O)(=O)c2nnn3c2nc(N2CCN(c4ccccn4)CC2)c2ccccc23)cc1	112%
COc1ccc(C(=O)NN(C)c2nc(-c3ccccc3)cc(C)c2S(C)(=O)=O)cc1	287% [may fluoresce violet] (active)
CSc1ncccc1C(=O)NCc1ccccc1Cl	107%
Cc1c(NC(=O)Nc2cccc([N+](=O)[O-])c2)c(=O)n(-c2ccccc2)n1C	103%

SMILES	GFP response vs DMSO
O=C1N(Cc2ccc3c(c2)OCO3)c2ccccc2C1(O)c1c[nH]c2ccccc12 (configuration not stated)	104%
CC(C)(C)C1CCC(C(=O)NCC(c2cccs2)N2CCOCC2)CC1 (configuration not stated)	99%
NC(=O)COC(=O)c1ccc2c(c1)C(=O)N(Cc1ccco1)C2=O	103%
O=C(NCCc1ccccc1)C(=O)NCC1OCCN1S(=O)(=O)c1cccs1 (configuration not stated)	108%
O=C(CC1SC(=Nc2ccccc2F)N(CCN2CCOCC2)C1=O)Nc1ccc(F)cc1F (configuration not stated)	177% (active)
COc1ccc2c(c1)C(=C(C#N)C#N)C(=O)N2CCc1ccccc1	103%
O=C(Nc1ccccc1Cl)N1CCN(c2ccc3nncn3n2)CC1	97.1%
Cc1cccc(NC(=O)c2cccc(C(=O)Nc3cccc(C)c3C)n2)c1C	181% [may fluoresce violet] (active)
O=C(Nc1cccnc1Cl)c1cc(-c2cccc(Cl)c2)on1	103%
CCOC(=O)c1cnc(SCC(=O)Nc2cccc(OC)c2)nc1N	90.7%
O=C(O)c1ccc(S(=O)(=O)N2CCOCC2)o1	264% [may fluoresce violet] (active)
CC1CCN(C(=O)/C(=C\c2ccccc2)NC(=O)c2ccccc2)CC1	106%
COc1ccc(CN2CCCC(C(=O)c3ccc(Cl)cc3)C2)cc1Cn1cncn1 (configuration not stated)	99.8%
Cc1ccc(C(=O)Nc2c(C#N)c(C)c(C)n2Cc2ccccc2)cc1	364% [may fluoresce violet] (active)
O=C(NCc1ccccc1Cl)C1CCN(S(=O)(=O)c2cccc3nonc23)CC1	287% [may fluoresce violet] (active)
CCN(CC)Cc1csc2ccc(Br)cc12	200% (active)
COc1ccc(-c2c(C(C)=O)c(C)nc3sc4c(=O)n(-c5ccc(C)cc5)nnc4c23)cc1	105%
N#CCCN1CCN(S(=O)(=O)c2ccc(S(=O)(=O)NC3CCCCC3)cc2)CC1	107%
Cc1cc(=O)oc2c3c(cc(OCC(=O)NCCC(=O)N[C@@H](C)C(=O)O)c12)OC(C)(C)CC3	92.9%
Cc1cc(=O)oc2c3c(cc(OCC(=O)NCc4ccccn4)c12)OC(C)(C)CC3	100%
FC(F)(F)Oc1ccc(-c2cn3cccnc3n2)cc1	471% [may fluoresce violet] (active)
COc1ccccc1P(=O)(c1ccccc1)c1ccccc1NC(C)=O (configuration not stated)	83.1%

SMILES	GFP response vs DMSO
CCOCCOC(=O)C1=C(C)NC(=O)NC1c1ccc2c(c1)OCO2 (configuration not stated)	111%
O=C(COC(=O)/C=C/c1cccc(Cl)c1)NCCc1ccccc1	114%
CCOC(=O)N1CCN(S(=O)(=O)c2ccc(-n3cnnn3)cc2)CC1	93.2%
COc1ccc(C(=O)N(Cc2ccccc2)c2ccc(C)cc2)cc1S(=O)(=O)N1CCOCC1	103%
Cc1ccc(-c2csc(N(Cc3ccco3)C(=O)c3cccs3)n2)cc1	109%
CCC(=O)c1cc(F)ccc1OCC(=O)Nc1ccc2c(c1)OCCO2	104%
CC(=O)Nc1ccc(NC(=O)COC(=O)C2CCC(C(C)(C)C)CC2)cc1 (configuration not stated)	103%
Cc1ccc(S(=O)(=O)N(Cc2cc3ccccc3[nH]c2=O)CC2CCCO2)cc1 (configuration not stated)	195% [may fluoresce violet] (active)
COc1ccc(CNC(=O)CN(C(=O)c2csnn2)c2cnc3ccccc3c2)cc1	102%
Cc1ccc(-c2nc(CS(=O)(=O)CC(=O)NCc3ccc4c(c3)OCO4)c(C)o2)cc1	102%
CCC(C)(C)NC(=O)C(c1cccn1C)N(Cc1ccc(C)cc1)C(=O)Cn1nnc2ccccc21 (configuration not stated)	200% [may fluoresce violet] (active)
Cc1cc(NC(=O)CCC(=O)N(CC(=O)NC2CCCC2)c2ccc(F)cc2)no1	101%
COc1ccccc1NC(=O)C[n+]1ccccc1	108%
N#CC(C#N)=CN=c1ccn(Cc2ccc(Cl)cc2Cl)cc1	107%
CC(C)(C)c1ccccc1NC(=O)CN1C(=O)NC2(CCCC2)C1=O	105%
COc1ccc(Cl)cc1NC(=O)COC(=O)C(CC(C)C)N1C(=O)C2CC=CCC2C1=O (configuration not stated)	90.8%
COc1ccc(O[C@H]2C=C[C@@H](c3ccccc3)O[C@@H]2CO/N=C/C[C@@H]2C=C[C@H](OC(C)=O)[C@@H](COC(C)=O)O2)cc1	90%
CC1(C)Cc2c(sc3nc(SCC(=O)NCc4ccccc4)n(-c4ccccc4)c(=O)c23)CS1	107%
CC12c3ccccc3C(c3ccccc31)C1C(=O)N(Cc3cccnc3)C(=O)C12 (configuration not stated)	107%
COc1ccccc1NS(=O)(=O)c1ccc(C)c(C(=O)NCC(c2ccco2)N(C)C)c1 (configuration not stated)	104%
COCCN1C(=O)N[C@@H](c2ccccc2)C(C(=O)OC)=C1C	91.3%
